Test results taken from PubChem BioAssay AID687041 (Broad Institute, 2013).
Entries with a potency or affinity are not part of this list. Calls of active or inactive are those of the source.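 Rule for the calls: active = compounds lowering miR-122 whose fitted half-maximal concentration is at most twice the top tested dose; inconclusive = flat fit with moderate reduction, or poor fit quality; inactive = the rest.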

Assay: endogenous miR-122 level reduction, dose response, orthogonal assay for miR-122 inhibitor project, cell-based, Huh7, RT-qPCR, dry powder (AID 687041)

With `O=C(CN1CCOCC1)Nc1ccc(Br)cc1C(=O)c1ccccc1` the outcome was “inactive”.
